High-throughput results: PubChem BioAssay, National Center for Advancing Translational Sciences (NCATS)
AMA1-RON2 inh: AMA1-RON2 (P. falciparum) interaction inhibition | AlphaScreen AMA1-biotinylated RON2 peptide binding | Potency, µM (top dose mostly 58.2 µM), without a hit: at the top dose activity change, negative = inhibition, actives largely listed as inhibitors | actives 0.2% (n = 360,000) | AID 720542;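 further: 0% = vehicle wells and -100% = peptide control; nearly all actives have a fitted effect of over 45% in size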
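AMA1 (3D7) with his tag at 25 nM final met compounds first, then biotinylated RON2 peptide at 25 nM; detection used donor plus acceptor beads, 10 µg/mL apiece, read by AlphaScreen after 30 min at room temperature.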
HCV inhibitor: HCV inhibition. Huh7.5.1 HCVcc-Cre infection, luciferase reporter, 44 h. Potency, µM (highest dose often 41.8 µM), for inactives: at the highest dose activity change, negative = inhibition, hits mostly inhibitors. actives 3.4% (n = 340,000)
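Reporter virus HCVcc-Cre (~0.5 moi) infects cells exposed to compound; seeding density 1,000 cells/well with 4 h settling beforehand. Luminescence, 15 sec read, taken 44 h post-infection following a 15 min RT substrate incubation.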
Pf growth 48h: P. falciparum growth inhibition at 48 hours (one generation); P. falciparum luciferase growth in erythrocytes, 48 h; Potency, µM (series often up to 28.7 µM), inactives show at the top dose activity change, negative = inhibition, most hits filed as inhibitors; actives 5.9% (n = 310,000)
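Luminescence readout; reporter = integrated firefly luciferase in P. falciparum. RBC culture at 2% hematocrit, 0.1% parasitemia final, 37 C/5% CO2; decreased signal taken as growth inhibition.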
Pf growth 96h: P. falciparum growth inhibition at 96 hour, primary screen for plastid delayed-death inhibitors. P. falciparum luciferase reporter growth, 96 h. actives 6.9% (n = 320,000). Potency, µM (titrated, usually from 28.7 µM), inactives show top-dose activity change, negative = inhibition, hits mostly inhibitors
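Two parasite generations (96 h, 37 C, 5% CO2) of compound exposure in infected erythrocytes (0.05% parasitemia, 2% hematocrit). Luciferase-reporter P. falciparum; decreased luminescence indicates inhibited growth, aimed at apicoplast-acting delayed death.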
Active calls of the source: *; i = inactive; ? = inconclusive; nt = no result given; [ ] = another dose, or the depositor's remark. Most compounds without a hit are left out; they make up all but 11% or so of the library. The call rests on the fitted dose curve; in most records, active means well fitted curve in the direction sought with a large enough effect; inconclusive means small, poorly fitted or top-dose-only effect, or another doubt; inactive means no such curve, though single readings can be large; an effect the other way counts as inactive or inconclusive. Unless noted, on the % scale 0 is the no-effect control and ±100 the full control effect; potency means the concentration at half of the fitted maximal effect.

SMILES	AMA1-RON2 inh	HCV inhibitor	Pf growth 48h	Pf growth 96h
C=C1CCN(C(C)C(=O)OC)S(=O)(=O)c2ccccc21 (centres undefined)	6.0%	-2.6%[8.37 µM]	5.8%	-21.0%
COc1ccccc1CCC(=O)Nc1cccc(S(=O)(=O)N2CCCC2)c1	7.8%	-27.8%	?	?
COc1ccccc1C(=O)N/C(=C\c1cn(C)c2ccccc12)C(=O)NCCCN1CCOCC1	4.3%	-8.5%	?	?
O=S1(=O)CC(N2CCCCC2)CN1Cc1cn(Cc2ccc(C(F)(F)F)cc2)nn1 (centres undefined)	-5.0%	nt	nt	nt
COc1ccccc1-c1cn[nH]c1-c1ccc(OCc2ccccc2F)cc1O	55.0%	-22.0%	7.38µM*	3.7µM*
Cn1c(N)c(C(=O)CSc2nnnn2-c2ccccc2)c(=O)n(C)c1=O	0.0%	13.1%	?	3.0%
O=C(NCCC1=CCCCC1)c1[nH]c(C(F)(F)F)nc1-c1ccccc1	59.5%	nt	nt	nt
CCCCN(CCCNC(=O)C1CCN(C(=O)c2cc3sccc3n2C)CC1)Cc1ccccc1	0.0%	?	5.22µM*	42.1%
Cn1c(SCC(=O)N2CCN(S(=O)(=O)c3ccc(Cl)cc3)CC2)nc2ccccc21	-11.4%	-7.9%	nt	10.4µM*
COc1ccc(N(C(=O)c2snc(C(N)=O)c2N)C(C(=O)NC2CCCCC2)c2ccc(C)o2)cc1 (centres undefined)	3.2%	?	8.28µM*	-21.0%
CC(C)(C)OC(=O)N1CCC[C@@H]1CO	4.4%	5.7%	-13.2%	61.8%
O=C(Nc1cccc(Cl)c1)OC1CCCCc2cccnc21 (centres undefined)	-11.7%	-24.7%	3.7µM*	-24.6%
COc1ccc(N=C2C(=Nc3ccc(OC)cc3)N(c3ccc(N(C)C)cc3)C(=S)N2c2ccc(OC)cc2)cc1	-15.1%	1.12µM*	4.9%	nt
COC(=O)CSC1=C(C#N)C(c2ccc3c(c2)OCO3)C2=C(CCCC2=O)N1 (centres undefined)	5.8%	-10.3%	-16.5%	?
Clc1ccc(-n2cc(-c3ccc(Br)cc3)[n+]3c2CCCCC3)cc1	-9.5%	-3.0%	?	?
NC(=O)CC(NC(=O)c1ccccc1)c1ccc(NCc2ccccc2)c([N+](=O)[O-])c1 (centres undefined)	-0.7%	10µM*	?	9.28µM*
O=C(Cc1c[nH]c2ccccc12)N[C@@H](Cc1c[nH]c2ccccc12)C(=O)O	-4.2%	10.4%	44.6%	17.8%
CS(=O)(=O)N1CCN(c2ccccc2NC(=O)Cc2ccccc2)CC1	46.2%	14.3%	-7.9%	-12.1%
O=C(O)CCc1ccc(-c2ccc(F)cc2)n1CC(=O)O	1.1%	-5.5%	7.8%	0.0%
CCOc1ccccc1C(=O)Nc1ccc(S(=O)(=O)N2CCN(C)CC2)cc1	-1.8%	-23.6%	-5.5%	?
C/C(Cl)=C/Cc1c(C)[nH]c2c(ccc3ccccc32)c1=O	7.5%	?	0.185µM*	-32.4%
O=C(CNC(=S)N(Cc1ccccc1)Cc1cccs1)NCc1ccc(F)cc1	-24.5%	?	?	?
Cc1cccc(Nc2nnc(-c3ccc(N4CCOCC4)c([N+](=O)[O-])c3)c3ccccc23)c1	-24.6%	14.1µM*	11.7µM*	?
CC(C)(C)OC(=O)C[C@@H]1C/C=C\C[C@@H](CC(=O)N[C@H](CO)Cc2ccccc2)C(=O)N2CCC[C@H]2COC1=O	-4.3%	7.7%	nt	nt
FC(F)Sc1ccc(-n2cc(-c3ccc(Cl)cc3)[n+]3c2CCC3)cc1	-4.4%	7.5%	0.738µM*	?
SMILES	AMA1-RON2 inh	HCV inhibitor	Pf growth 48h	Pf growth 96h
COC(=O)C(C(=O)OC)N1C(=O)CCC1=O	2.8%	22.9%	11.4%	-5.1%
O=C(CNc1cc(S(=O)(=O)N2CCOCC2)ccc1N1CCCC1)Nc1ccc(Cl)cc1	-8.4%	-25.8%	nt	nt
O=C(Nc1ccc([N+](=O)[O-])c(NC(=O)C2CCCO2)c1)C1CCCO1 (centres undefined)	-2.1%[2.32 µM]	-2.2%	-9.7%	?
COc1ccc2nc(NC(=O)CCc3cc(OC)c(OC)c(OC)c3)sc2c1	-8.4%	?	?	9.28µM*
CCC1CCCCN1C(=O)c1cc(COc2ccc(-n3cncn3)cc2)on1 (centres undefined)	-4.3%	31.6µM*	25.0%	1.3%
N#Cc1ccc(-c2cccnc2)nc1SCC(=O)Nc1sc2c(c1C#N)CCC2	-12.8%	?	?	1.47µM*
CCN1CCN(C(=O)COc2ccc3c(c2)C(=O)CC2(CCN(C(C)=O)CC2)O3)CC1	5.7%	-7.6%	nt	8.28µM*
Brc1ccc(-c2csc(NNC3=NCCCCC3)n2)cc1	-3.9%	?	10.4µM*	?
COc1ccccc1-c1cc(C(=O)N/N=C/c2sccc2C)c2ccccc2n1	-2.3%	?	1.85µM*	1.85µM*
Cn1c(Cl)c(/C=N/OC(=O)c2ccccc2Cl)c2ccccc21	-3.6%	?	28.6%	74.9%
Cc1ccc(N2CCN(C(=O)C(=O)c3ccc4c(c3)OCO4)CC2)cc1	3.5%	nt	nt	nt
CCOC(=O)c1c(NC(=O)CSc2nnc(C)s2)sc2c1CCCCC2	-18.1%	10µM*	-17.4%	16.6%
CCn1c([N+](=O)[O-])nc2c1c(=O)[nH]c(=O)n2C	9.9%	11.2µM*	-2.5%	?
NC(=O)[C@H](Cc1cc2ccccc2s1)NC(=O)[C@@H]1CC2(CC(c3cccc(NC(=O)[C@@H]4CCC(=O)N4)c3)=NO2)CN1C(=O)c1ccccc1 (some centres undefined)	15.8%	21.7%	13.1µM*	10.4µM*
Nc1c(C(=O)NCc2ccco2)c2nc3ccccc3nc2n1CCc1ccc(F)cc1	28.9%	-17.6%	nt	?
c1ccc2c(c1)Nc1ccncc1S2	-3.4%	?	14.7µM*	?
Cc1cc2ncc(S(C)(=O)=O)c(N)n2n1	35.9%	14.9%	i	73.2%
O=C(O)c1cnn(-c2ccccc2)c1-c1ccncc1	-4.8%	4.0%	12.0%[0.00184 µM]	-29.4%
Cc1ccc(S(=O)(=O)N(C)C)cc1NC(=O)c1c(-c2c(F)cccc2Cl)noc1C	-1.5%	-7.1%	11.7µM*	?
CCCCn1c(N)c(N(CC(C)C)C(=O)CCCc2nc3ccccc3s2)c(=O)[nH]c1=O	0.1%	16.6%	?	?
CCc1ccc(NC(=S)N(CCN2CCOCC2)Cc2ccccc2F)cc1	-5.8%	-18.9%	-20.9%	-11.1%
CN(C)C(=O)Nc1ccccc1	-2.8%	17.4%	20.1%	-25.5%
C=CC(c1ccccc1)C(C(=O)c1ccccc1)N(C)C (centres undefined)	-6.4%	13.0%	3.9%	?
Cc1nn(C)cc1/C=N\NC(=O)c1ccc2c(c1)c(C)c(C)n2Cc1ccccc1	70.3%	?	nt	?
